Source: PubChem (National Center for Advancing Translational Sciences (NCATS))
D2 antag: HTS Assay for Allosteric Antagonists of the Human D2 Dopamine Receptor: Primary Screen for Antagonists | D(2) dopamine receptor (Homo sapiens), P14416 | HEK293 TREx D2 cells, calcium flux, dopamine EC80 | inhibition, % at 10 µM | 340,000 compounds, 2% hits | AID 485344, 2010; in the data active = inhibition above about 30%; inactive = below that, where a call was filed
Target sequence (P14416 whole entry, looked up): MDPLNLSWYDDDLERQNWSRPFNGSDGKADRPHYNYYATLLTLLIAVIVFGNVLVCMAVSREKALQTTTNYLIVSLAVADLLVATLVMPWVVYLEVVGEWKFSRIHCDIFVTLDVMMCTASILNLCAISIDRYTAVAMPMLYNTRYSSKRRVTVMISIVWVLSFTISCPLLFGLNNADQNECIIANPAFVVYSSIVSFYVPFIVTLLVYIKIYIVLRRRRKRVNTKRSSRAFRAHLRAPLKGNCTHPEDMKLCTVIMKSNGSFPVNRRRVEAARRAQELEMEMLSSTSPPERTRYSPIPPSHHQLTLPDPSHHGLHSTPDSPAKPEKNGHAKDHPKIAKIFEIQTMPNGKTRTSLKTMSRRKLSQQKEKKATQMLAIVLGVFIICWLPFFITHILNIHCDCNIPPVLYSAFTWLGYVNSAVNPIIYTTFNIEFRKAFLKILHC
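Read-out: kinetic calcium fluorescence (1 cycle/s) in inducible HEK293 T-REx D2 cells after an EC80 dopamine addition that followed 180 s compound preincubation. Loss of the dopamine response indicates antagonism.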
D2 ag-1: HTS Assay for Allosteric Agonists of the Human D2 Dopamine Receptor: Primary Screen for Agonists. HEK293 T-REx D2 cells, calcium flux agonist mode. D(2) dopamine receptor (Homo sapiens), P14416. activation, % at 2 µM. AID 485358, 2010. 340,000 compounds, 0.53% hits;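 active = activation over 3 SD above normal in the single-dose calcium agonist read, cut at about 30% in these data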
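HEK293 Trex D2 cells, tetracycline-induced, o/n 30 C 5% CO2; no-wash Ca dye, RT 30–90 min; 10-cycle baseline, 23 nl cpd added, kinetic Ca read 180 s; agonist hits = positive Ca response.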
D2 ag-2: Beta-Arrestin HTS for Positive Allosteric Modulators of the Human D2 Dopamine Receptor: Agonists | DiscoveRx PathHunter D2 beta-arrestin, luminescence, 90 min; 100% = 57 uM dopamine signal | activation, % (test concentration not listed) | 360,000 compounds, 0.084% hits; in the data active = activation above about 40%; inconclusive = between about 15% and that limit
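Agonist mode: compounds alone added to overnight-plated D2 PathHunter cells for 90 min at 37 C, with 57 uM final dopamine (EC100) defining full response. Beta-arrestin recruitment detected by chemiluminescent reagent, read after 1 h at ambient temperature.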
D2 PAM-1: Beta-Arrestin HTS for Positive Allosteric Modulators of the Human D2 Dopamine Receptor: Potentiators; DiscoveRx D2 beta-arrestin cells, luminescence, 90 min; 100% = 57 uM dopamine signal; potentiation, % (no concentration beside the values); D(2) dopamine receptor (Homo sapiens), P14416; 360,000 compounds, 0.23% hits; in the data active = potentiation above about 50%; inconclusive = mostly about 30% to 49%
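PathHunter beta-arrestin assay in DiscoveRx D2 cells. Compounds were added with an EC20 of dopamine (50 nM final) for 90 min at 37 deg C. Luminescence was read 1 h after detection reagent, with 57 uM dopamine as the EC100 control.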
D2 PAM-2: HTS Assay for Positive Allosteric Modulators of the Human D2 Dopamine Receptor: Primary Screen for Potentiators | D(2) dopamine receptor (Homo sapiens), P14416 | HEK293 T-REx D2, calcium flux, EC20 dopamine potentiation | potentiation, % at 10 µM | 340,000 compounds, 0.34% hits;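 active = potentiation over 3 SD above the plate norm, cut at about 30% in these data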
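Cells plated with tetracycline inducer and held overnight at 30 C; calcium dye loaded 30–90 min at room temperature; baseline taken, compound added and read 180 s; EC20 dopamine then added and read 180 s.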
Hits are given with their value; 0 = inactive; ? = inconclusive; - = not tested or not shown. Most compounds without a hit are left out; they make up all but 2.4% or so of the library.

SMILES	D2 antag	D2 ag-1	D2 ag-2	D2 PAM-1	D2 PAM-2
CN(c1cccc(NS(=O)(=O)c2cccs2)c1)S(C)(=O)=O	0	0	0	0	30
COc1ccc(N(C)C(=O)CCn2cnc3onc(-c4ccc(F)cc4)c3c2=O)c(OC)c1	-	0	-	-	0
CCCCN1/C(=C/c2ccc3ccccc3[n+]2CC)Sc2ccccc21	0	0	0	0	0
CCC(=O)N1CCc2cc(S(=O)(=O)NCCC(=O)N3CCN(c4ccccc4)CC3)ccc21	34.3	0	0	0	0
CCOc1ccccc1NC1(c2ccccc2)C(=O)c2ccccc2C1=O	-	0	-	-	0
c1ccc(CN2CCC(Nc3ncnc4sccc34)CC2)cc1	77.5	0	0	0	0
Cc1ccc(CNC(=O)c2oc3ccc(S(=O)(=O)N4CCC5(CC4)OCCO5)cc3c2C)cc1	-	-	0	0	0
COc1cccc(NS(=O)(=O)c2ccc3c(c2)N(C)C(=O)CC(=O)N3C)c1	-	0	-	-	0
COc1ccc(Cl)cc1NC(=O)CN(C)C(=O)CCNC(=O)c1ccccc1OC	31	0	0	0	0
Cc1ccc(C)c(N2CCN(c3nc4ccccc4c(=O)n3-c3ccc(Cl)cc3)CC2)c1	-	0	-	-	0
COc1ccc(C2C(C(=O)Nc3ccccc3)=C(C)Nc3nc(-c4ccccc4Cl)nn32)cc1OC (configuration not stated)	-	0	-	-	0
O=C(Nc1cc(Cl)cc(Cl)c1)N1CCCN(Cc2ccccc2)CC1	86.6	0	0	0	0
CCCC(C)c1nnc(NC(=O)CCS(=O)(=O)Cc2ccccc2)s1 (configuration not stated)	0	0	0	0	0
COc1ccc(OC)c(-c2nn(-c3ccccc3)cc2C(=O)NCC(c2ccco2)N2CCCC2)c1 (configuration not stated)	36.5	0	0	0	0
Cc1ccc(NS(=O)(=O)c2c(C)nc3sc(C)c(C)n3c2=O)cc1F	-	0	-	-	0
CCOc1ccc(OCCOCCN2CCCC2)cc1	0	0	0	0	0
Cc1cccc(-c2noc(-c3ccc(N4CCN(C)CC4)c([N+](=O)[O-])c3)n2)c1	-	0	-	-	0
CC1=C(C(=O)Nc2ccccc2C)C2(CCCCC2)C(C(N)=O)C(=S)N1 (configuration not stated)	38	0	0	0	0
OC(CNCC1COc2ccccc2O1)COCc1cccs1 (configuration not stated)	31	0	0	0	0
COc1cc(CNC2CCCC2)c(Br)cc1OC1CCCC1	0	0	0	0	0
Cc1ccc(NC(=O)CCNS(=O)(=O)c2cccc3nonc23)cc1	30.5	0	0	0	0
O=C(/C=C/c1cccs1)NC1CCS(=O)(=O)C1 (configuration not stated)	0	32	0	0	0
Cc1cc(NC(=O)CSc2nc3cc(Cl)ccc3c(=O)n2CC(C)C)no1	0	0	-	-	0
Cc1nc2ccccc2c2oc(C(=O)NCCCN3CC(C)CC(C)C3)cc12 (configuration not stated)	0	0	0	0	0
Cc1cccc(N2C(=O)C3C4C=CC(CC4)C3C2=O)c1 (configuration not stated)	0	0	0	0	0
SMILES	D2 antag	D2 ag-1	D2 ag-2	D2 PAM-1	D2 PAM-2
CCOC(=O)c1cccc(-n2nnc3c(sc4nc(C)c(Br)c(C)c43)c2=O)c1	-	-	-	-	0
CCOC(=O)C1CCCN(C(=O)c2cc(-c3ccncc3)nc3ccccc23)C1 (configuration not stated)	0	0	0	0	0
CCN(C(=O)Cn1ncc2c1-c1cc(C)ccc1OC2)c1cc(Cl)ccc1OC	-	0	-	-	0
Cc1nc2ccccc2c(C)c1C(=O)c1ccccc1	30	0	0	0	0
Cc1nn(-c2ccccc2)c(C)c1/C=N/NC(=O)CSc1nnc(-c2ccccc2)n1-c1ccc(Cl)cc1	0	0	0	0	35
COc1cc(C(=O)ON=C2C=C(C)C(=O)C(C)=C2)cc(OC)c1OC	0	0	0	64	0
O=C(Nc1ccc(Cl)cc1)C1CCC(CNS(=O)(=O)c2ccc(Br)s2)CC1 (configuration not stated)	-	0	-	-	-
Cc1ccc(OCCNCC(O)COc2ccccc2)cc1 (configuration not stated)	45	0	0	0	0
Cc1nc2ccccc2c(=O)n1/N=C/c1ccc(O)c(O)c1O	0	0	47.8	0	0
O=C(CSc1nnc(CNC(=O)c2ccccc2)n1-c1cccc(Cl)c1)Nc1ccccc1F	-	0	-	-	0
COc1ccc(CNC(=O)Cn2c(=O)cc(-c3ccccc3)c3c(C)nn(C)c32)cc1	-	0	-	-	0
Cc1ccc(-c2nc(CCNC(=O)C(=O)Nc3ccc(C)c(Cl)c3)cs2)cc1	-	0	-	-	0
N#Cc1c(N)sc(=S)c2c1CCN(Cc1ccccc1)C2	32	0	-	-	0
COc1ccc(S(=O)(=O)NCC(=O)N(CC(=O)NCc2ccco2)C2CCCC2)cc1	47	0	0	0	0
CCC1CN(C(=O)N2CCC(C(=O)NCc3cccc(C)c3)CC2)c2ccccc2O1 (configuration not stated)	-	0	-	-	0
CC(=O)c1ccc(S(=O)(=O)N2CCN(C(=O)c3ccc(-n4nc(C)c(Cl)c4C)cc3)CC2)cc1	31	0	0	0	0
COc1cccc(NC(=O)C(=O)NCCc2csc(-c3ccc(C(F)(F)F)cc3)n2)c1	-	0	-	-	0
COc1cc(/C=C/C(=O)OCC(=O)NC(=O)NC(C)C)ccc1OCC#N	46	0	0	0	0
CCOc1ccccc1NC(=O)C(=O)Nc1ccc2nc3n(c(=O)c2c1)CCCCC3	-	0	-	-	0
Cc1ccc(/C(N)=N/OC(=O)N2c3ccccc3Sc3ccccc32)cc1	-	-	?	101	-
O=C(CSc1ccccc1)NNC(=O)c1ccncc1	57	0	0	0	0
CCOc1ccccc1N(CC)C(=O)c1cc2c(=O)[nH]c3ccc(C)cc3c2s1	-	0	-	-	0
Cc1ccc(NC(=O)C2CC(=O)NC(N3CCCCC3)=N2)cc1Cl (configuration not stated)	70.9	0	0	0	0
CC(C)n1c(O)c(N=NC(=O)CNC(=O)c2cccnc2)c2ccccc21	41	0	0	0	0
CCOC(=O)C1CCN(Cc2cccc(Oc3ccccc3)c2)CC1	-	-	?	0	-
COc1cc(NC(=O)c2noc(C)c2[N+](=O)[O-])c(OC)cc1Cl	0	0	45	0	0
